These results are taken from the supplement of paper PMC10849652.

About 7,900 targets were measured; listed, in parts, are those with a hit and a random draw of the rest. About 0.6% of all pairs of compound and target were hits.

Sequence of UniProt Q16537 (Q16537 whole entry, looked up): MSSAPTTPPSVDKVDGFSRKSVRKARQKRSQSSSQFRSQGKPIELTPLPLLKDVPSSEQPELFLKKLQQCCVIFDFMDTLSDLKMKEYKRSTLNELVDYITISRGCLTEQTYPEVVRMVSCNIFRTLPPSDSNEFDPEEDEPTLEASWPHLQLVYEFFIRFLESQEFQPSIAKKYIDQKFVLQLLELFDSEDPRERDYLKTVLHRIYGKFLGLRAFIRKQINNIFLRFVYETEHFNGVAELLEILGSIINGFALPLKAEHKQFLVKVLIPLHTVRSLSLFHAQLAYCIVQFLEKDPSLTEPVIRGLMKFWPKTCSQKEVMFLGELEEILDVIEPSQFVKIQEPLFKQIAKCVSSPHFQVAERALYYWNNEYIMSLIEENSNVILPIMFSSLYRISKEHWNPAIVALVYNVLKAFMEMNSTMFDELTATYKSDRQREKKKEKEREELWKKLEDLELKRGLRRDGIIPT
Sequence of UniProt O15067 (O15067 whole entry, looked up): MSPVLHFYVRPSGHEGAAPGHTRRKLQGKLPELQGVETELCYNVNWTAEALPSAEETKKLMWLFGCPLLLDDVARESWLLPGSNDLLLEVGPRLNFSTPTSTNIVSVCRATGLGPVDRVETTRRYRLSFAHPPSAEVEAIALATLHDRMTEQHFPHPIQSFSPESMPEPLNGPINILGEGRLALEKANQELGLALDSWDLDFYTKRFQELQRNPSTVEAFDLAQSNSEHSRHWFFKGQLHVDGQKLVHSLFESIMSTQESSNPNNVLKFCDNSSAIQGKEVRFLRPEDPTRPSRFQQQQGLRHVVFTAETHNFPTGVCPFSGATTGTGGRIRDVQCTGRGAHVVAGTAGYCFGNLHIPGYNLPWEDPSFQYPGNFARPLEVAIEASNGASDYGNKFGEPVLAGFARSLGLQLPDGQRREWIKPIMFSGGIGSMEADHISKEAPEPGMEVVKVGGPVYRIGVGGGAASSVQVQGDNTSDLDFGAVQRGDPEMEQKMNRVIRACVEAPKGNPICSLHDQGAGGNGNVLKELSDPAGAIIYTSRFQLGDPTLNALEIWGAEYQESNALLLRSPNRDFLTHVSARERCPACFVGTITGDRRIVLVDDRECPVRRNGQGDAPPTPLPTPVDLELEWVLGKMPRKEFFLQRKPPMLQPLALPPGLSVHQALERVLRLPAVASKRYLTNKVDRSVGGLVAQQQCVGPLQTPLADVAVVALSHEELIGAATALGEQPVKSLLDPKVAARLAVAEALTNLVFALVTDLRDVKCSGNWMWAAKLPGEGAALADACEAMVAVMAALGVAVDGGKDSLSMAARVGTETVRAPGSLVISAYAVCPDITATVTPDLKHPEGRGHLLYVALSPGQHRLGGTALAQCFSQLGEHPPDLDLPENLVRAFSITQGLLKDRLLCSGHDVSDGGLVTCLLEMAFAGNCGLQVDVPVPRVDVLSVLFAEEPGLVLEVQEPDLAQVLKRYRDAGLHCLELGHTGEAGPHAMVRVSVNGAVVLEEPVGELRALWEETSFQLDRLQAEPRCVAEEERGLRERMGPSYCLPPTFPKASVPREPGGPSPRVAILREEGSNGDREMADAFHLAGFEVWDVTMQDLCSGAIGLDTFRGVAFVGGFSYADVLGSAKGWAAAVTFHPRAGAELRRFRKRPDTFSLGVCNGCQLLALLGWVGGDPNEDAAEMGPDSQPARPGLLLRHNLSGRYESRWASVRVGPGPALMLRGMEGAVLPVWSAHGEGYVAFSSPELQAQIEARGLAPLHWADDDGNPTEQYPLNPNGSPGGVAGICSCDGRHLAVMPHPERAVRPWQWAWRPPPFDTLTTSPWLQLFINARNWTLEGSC
Sequence of UniProt O43395 (O43395 whole entry, looked up): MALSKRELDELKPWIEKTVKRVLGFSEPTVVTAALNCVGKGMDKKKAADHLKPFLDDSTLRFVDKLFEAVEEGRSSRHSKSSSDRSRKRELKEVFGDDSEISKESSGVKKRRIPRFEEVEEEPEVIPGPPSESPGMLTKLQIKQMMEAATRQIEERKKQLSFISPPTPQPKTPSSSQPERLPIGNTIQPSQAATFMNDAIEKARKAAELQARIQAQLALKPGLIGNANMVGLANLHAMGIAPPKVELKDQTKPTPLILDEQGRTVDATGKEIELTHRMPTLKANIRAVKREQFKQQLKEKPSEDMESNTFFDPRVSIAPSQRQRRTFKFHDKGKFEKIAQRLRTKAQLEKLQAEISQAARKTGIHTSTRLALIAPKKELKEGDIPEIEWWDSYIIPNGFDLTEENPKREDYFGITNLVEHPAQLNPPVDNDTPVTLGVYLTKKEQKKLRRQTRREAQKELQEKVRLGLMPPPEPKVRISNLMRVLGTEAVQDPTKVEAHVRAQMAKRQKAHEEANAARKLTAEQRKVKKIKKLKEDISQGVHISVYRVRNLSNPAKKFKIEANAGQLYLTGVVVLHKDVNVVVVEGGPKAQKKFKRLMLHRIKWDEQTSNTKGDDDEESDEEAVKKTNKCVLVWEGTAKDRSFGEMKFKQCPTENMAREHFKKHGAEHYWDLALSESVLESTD
Sequence of UniProt Q9NP80 (Q9NP80 whole entry, looked up): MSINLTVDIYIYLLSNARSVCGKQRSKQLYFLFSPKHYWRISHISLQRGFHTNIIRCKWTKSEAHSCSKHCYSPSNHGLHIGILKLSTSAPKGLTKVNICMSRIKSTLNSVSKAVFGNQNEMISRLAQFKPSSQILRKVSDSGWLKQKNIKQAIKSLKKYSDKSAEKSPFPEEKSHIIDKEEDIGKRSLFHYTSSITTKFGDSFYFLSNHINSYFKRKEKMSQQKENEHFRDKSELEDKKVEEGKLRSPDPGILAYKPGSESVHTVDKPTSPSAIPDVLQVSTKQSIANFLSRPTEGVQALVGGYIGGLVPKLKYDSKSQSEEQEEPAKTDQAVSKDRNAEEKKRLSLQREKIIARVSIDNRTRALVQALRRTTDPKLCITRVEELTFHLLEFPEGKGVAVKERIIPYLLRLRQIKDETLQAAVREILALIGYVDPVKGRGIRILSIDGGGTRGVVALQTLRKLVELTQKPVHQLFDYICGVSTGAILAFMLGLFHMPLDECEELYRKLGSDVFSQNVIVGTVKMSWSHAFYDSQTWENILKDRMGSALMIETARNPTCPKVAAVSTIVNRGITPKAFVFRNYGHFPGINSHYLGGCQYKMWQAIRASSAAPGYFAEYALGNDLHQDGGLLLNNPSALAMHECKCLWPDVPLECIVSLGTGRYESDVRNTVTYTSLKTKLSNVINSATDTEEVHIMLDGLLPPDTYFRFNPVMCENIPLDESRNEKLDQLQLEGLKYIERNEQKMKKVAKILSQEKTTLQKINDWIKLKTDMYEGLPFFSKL
Sequence of UniProt Q15257 (Q15257 whole entry, looked up): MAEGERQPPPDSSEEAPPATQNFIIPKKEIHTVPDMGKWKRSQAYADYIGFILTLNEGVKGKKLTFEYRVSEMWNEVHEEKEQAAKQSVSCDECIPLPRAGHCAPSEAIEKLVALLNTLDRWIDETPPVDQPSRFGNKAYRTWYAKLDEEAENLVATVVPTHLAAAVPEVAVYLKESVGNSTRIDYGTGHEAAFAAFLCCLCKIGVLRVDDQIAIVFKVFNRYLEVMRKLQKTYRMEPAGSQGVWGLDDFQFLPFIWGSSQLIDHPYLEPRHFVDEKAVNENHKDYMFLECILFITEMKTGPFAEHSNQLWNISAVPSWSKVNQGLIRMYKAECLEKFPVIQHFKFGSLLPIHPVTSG
Sequence of UniProt Q9H300 (Q9H300 whole entry, looked up): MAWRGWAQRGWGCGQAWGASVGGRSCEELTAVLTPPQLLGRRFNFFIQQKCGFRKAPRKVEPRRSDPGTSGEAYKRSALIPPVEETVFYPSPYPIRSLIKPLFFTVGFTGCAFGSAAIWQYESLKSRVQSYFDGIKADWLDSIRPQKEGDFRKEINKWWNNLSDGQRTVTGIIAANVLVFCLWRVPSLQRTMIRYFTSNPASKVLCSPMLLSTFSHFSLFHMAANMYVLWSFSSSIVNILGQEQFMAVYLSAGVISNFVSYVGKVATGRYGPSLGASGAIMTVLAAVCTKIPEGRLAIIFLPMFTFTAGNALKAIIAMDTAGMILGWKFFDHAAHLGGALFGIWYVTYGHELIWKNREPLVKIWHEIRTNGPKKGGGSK
Sequence of UniProt Q9Y244 (Q9Y244 whole entry, looked up): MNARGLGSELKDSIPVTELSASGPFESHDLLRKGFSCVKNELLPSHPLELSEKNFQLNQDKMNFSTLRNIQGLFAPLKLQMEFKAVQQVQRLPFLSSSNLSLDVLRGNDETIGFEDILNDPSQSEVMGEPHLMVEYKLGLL
Sequence of UniProt P49643 (P49643 whole entry, looked up): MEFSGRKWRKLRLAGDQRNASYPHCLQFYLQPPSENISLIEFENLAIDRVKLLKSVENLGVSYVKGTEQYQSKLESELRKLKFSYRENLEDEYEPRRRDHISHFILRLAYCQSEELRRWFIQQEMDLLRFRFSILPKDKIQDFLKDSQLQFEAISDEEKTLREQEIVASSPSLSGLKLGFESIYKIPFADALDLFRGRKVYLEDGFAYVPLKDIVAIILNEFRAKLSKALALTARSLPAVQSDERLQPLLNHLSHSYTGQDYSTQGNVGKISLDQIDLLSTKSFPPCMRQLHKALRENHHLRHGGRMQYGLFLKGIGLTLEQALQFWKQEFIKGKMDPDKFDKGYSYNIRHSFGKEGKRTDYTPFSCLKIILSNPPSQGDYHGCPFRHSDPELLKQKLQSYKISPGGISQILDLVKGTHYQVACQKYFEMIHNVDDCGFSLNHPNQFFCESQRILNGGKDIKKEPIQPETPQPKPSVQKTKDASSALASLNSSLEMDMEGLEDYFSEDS
Sequence of UniProt P25788 (P25788 whole entry, looked up): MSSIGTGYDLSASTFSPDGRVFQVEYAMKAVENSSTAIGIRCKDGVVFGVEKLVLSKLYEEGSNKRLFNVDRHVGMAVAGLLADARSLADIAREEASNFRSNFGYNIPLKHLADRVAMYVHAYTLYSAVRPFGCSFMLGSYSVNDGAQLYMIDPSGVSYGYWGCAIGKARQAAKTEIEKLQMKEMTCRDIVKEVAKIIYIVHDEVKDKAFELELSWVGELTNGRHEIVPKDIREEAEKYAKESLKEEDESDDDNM

Compound in one assay: CN(CCOC1=CC=C(C=C1)C[C@H]2C(=O)NC(=O)S2)C3=CC=CC=N3 (racemic) [rosiglitazone]
Kind of assay: log2 fold change, soluble protein after heating vs DMSO (PISA); higher = thermal stabilisation; K562 cells, 10 uM, 30 min; active = over 0.2 and 3.5 SD of the protein, either way, in both replicates (recomputed). Put shortly:
(§1)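 For each measurement, 10 μM compound was applied for 30 min to K562 cells at 2×10^6 cells/mL. Aliquots were heated for 3 min across 48°C-58°C, pooled, and extracted in PBS with 0.5% NP-40 at 4°C; the supernatant after 21,000xg for 90 min was soluble protein. This was quantified by TMTpro 16plex LC-MS/MS with channel sums equalised, and thermal stability was reported relative to control samples from duplicates, on a log2 fold-change scale.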
As to PYGL (UniProt P06737), the log2 fold change was 0.018 (inactive).
On the same count and under the same terms, the value for POTEI (UniProt P0CG38) was -0.028 (inactive); that for POLR1A (UniProt O95602) was 0.015 (inactive).
Turning to POMP (UniProt Q9Y244), the log2 fold change is -0.059 (inactive).
Same read-out and setting: the value for PPP2R5E (UniProt Q16537) was 0.099 (inactive); that for PSMA3 (UniProt P25788) was -0.039 (inactive); that for PRPF3 (UniProt O43395) was 0.059 (inactive).
Turning to PNPLA8 (UniProt Q9NP80), the log2 fold change is 0.069 (inactive).
Still for that read-out and setting: the same measure for PRMT3 (UniProt O60678): 0.077 (inactive); for PRIM2 (UniProt P49643): 0.065 (inactive).
Same read-out and setting: the value for PFAS (UniProt O15067) was -0.003 (inactive); that for PARL (UniProt Q9H300) was 0.035 (inactive); that for PDPK1 (UniProt O15530) was 0.064 (inactive).
In the case of PTPA (UniProt Q15257), the log2 fold change was 0.008 (inactive).

Compound in the next assay: CN1C2=C(C3=C1C(=O)N(N=C3)CC4=CC(=CC=C4)N)SC(=C2)S(=O)C
Described as above. In short, it runs like this: as §1
With PYGB (UniProt P11216), the log2 fold change was 0.021 (inactive).
In the case of PLCB3 (UniProt Q01970), the log2 fold change was -0.009 (inactive).
Still for that read-out and setting: the same measure for POLR2M (UniProt P0CAP2): -0.028 (inactive).
Regarding PEX16 isoform 2 (UniProt Q9Y5Y5), the log2 fold change was -0.127 (inactive).
Take PTPA (UniProt A6PVN8): the log2 fold change is 0.069 (inactive).
The same measure, in the same setting: the value for PARN (UniProt O95453) was -0.057 (inactive); that for PKM (UniProt P14618) was 0.002 (inactive).
For PRIM1 (UniProt P49642), the log2 fold change was 0.052 (inactive).
As for PCK2 (UniProt Q16822), the log2 fold change was -0.094 (inactive).
As for POLR2G (UniProt P62487), the log2 fold change was 0.002 (inactive).
Same read-out and setting: the same measure for PTDSS1 (UniProt P48651): 0.177 (inactive).
For PHKA2 (UniProt P46019), the log2 fold change was -0.002 (inactive).
On the same count and under the same terms, the same measure for PISD (UniProt Q9UG56): -0.036 (inactive).
As for PIP4P1 isoform 2 (UniProt Q86T03), the log2 fold change was 0.076 (inactive).
For PGGT1B (UniProt P53609), the log2 fold change is -0.101 (inactive).
Still for that read-out and setting: the value for PCLAF (UniProt Q15004) was 0.001 (inactive).
As to POLR3K (UniProt Q9Y2Y1), the log2 fold change was -0.012 (inactive).
In the case of POLR2K (UniProt P53803), the log2 fold change is -0.02 (inactive).
On to PCBP1 (UniProt Q15365), for which the log2 fold change was 0.009 (inactive).
On to PCNT (UniProt O95613), for which the log2 fold change is 0.158 (inactive).
With PTGR2 (UniProt Q8N8N7), the log2 fold change was 0.025 (inactive).
The same measure, in the same setting: the same measure for PLIN2 (UniProt Q99541): 0 (inactive).
On the same count and under the same terms, the same measure for PDCD6 (UniProt O75340): -0.041 (inactive); for PYGL (UniProt P06737): -0.006 (inactive); for POTEI (UniProt P0CG38): -0.06 (inactive).
Same read-out and setting: the same measure for POLR1A (UniProt O95602): 0.056 (inactive).
For the target POMP (UniProt Q9Y244), the log2 fold change is -0.02 (inactive).
For the target PPP2R5E (UniProt Q16537), the log2 fold change was -0.048 (inactive).
In the case of PSMA3 (UniProt P25788), the log2 fold change is -0.027 (inactive).
Turning to PRPF3 (UniProt O43395), the log2 fold change is 0.004 (inactive).
Regarding PNPLA8 (UniProt Q9NP80), the log2 fold change was 0.003 (inactive).
Regarding PRMT3 (UniProt O60678), the log2 fold change is -0.008 (inactive).
The same measure, in the same setting: the value for PRIM2 (UniProt P49643) was 0.013 (inactive); that for PFAS (UniProt O15067) was -0.241 (inactive).
With PARL (UniProt Q9H300), the log2 fold change was -0.004 (inactive).
For the target PDPK1 (UniProt O15530), the log2 fold change is -0.008 (inactive).
PTPA (UniProt Q15257): the log2 fold change was -0.072 (inactive).

Compound in another assay: CN1CCC(CNc2ccc3ncc(-c4cccc(OC(F)(F)F)c4)n3n2)CC1
Described as above. In short, it runs like this: as §1
In the case of PYGB (UniProt P11216), the log2 fold change was -0.071 (inactive).
Same read-out and setting: the same measure for PLCB3 (UniProt Q01970): -0.246 (active); for POLR2M (UniProt P0CAP2): 0.037 (inactive).
In the case of PEX16 isoform 2 (UniProt Q9Y5Y5), the log2 fold change was -0.124 (inactive).
Take PTPA (UniProt A6PVN8): the log2 fold change was 0.011 (inactive).
Still for that read-out and setting: the same measure for PARN (UniProt O95453): -0.196 (inactive); for PKM (UniProt P14618): -0.017 (inactive).
Still for that read-out and setting: the value for PRIM1 (UniProt P49642) was -0.12 (inactive); that for PCK2 (UniProt Q16822) was 0.027 (inactive).
Take POLR2G (UniProt P62487): the log2 fold change is 0.081 (inactive).
In the case of PTDSS1 (UniProt P48651), the log2 fold change is -0.081 (inactive).
In the case of PHKA2 (UniProt P46019), the log2 fold change was -0.35 (active).
Same read-out and setting: the same measure for PISD (UniProt Q9UG56): -0.192 (inactive); for PIP4P1 isoform 2 (UniProt Q86T03): -0.262 (inactive); for PGGT1B (UniProt P53609): -0.008 (inactive).
In the case of PCLAF (UniProt Q15004), the log2 fold change is 0.015 (inactive).
As to POLR3K (UniProt Q9Y2Y1), the log2 fold change is -0.01 (inactive).
Still for that read-out and setting: the value for POLR2K (UniProt P53803) was 0.05 (inactive).
The same measure, in the same setting: the same measure for PCBP1 (UniProt Q15365): -0.129 (inactive).
The same measure, in the same setting: the same measure for PCNT (UniProt O95613): -0.567 (active).
In the case of PTGR2 (UniProt Q8N8N7), the log2 fold change is -0.278 (inactive).
Regarding PLIN2 (UniProt Q99541), the log2 fold change is -0.699 (active).
The same measure, in the same setting: the same measure for PDCD6 (UniProt O75340): -0.057 (inactive); for PYGL (UniProt P06737): 0.029 (inactive).
On the same count and under the same terms, the value for POTEI (UniProt P0CG38) was 0.035 (inactive); that for POLR1A (UniProt O95602) was 0.054 (inactive); that for POMP (UniProt Q9Y244) was -0.004 (inactive).
Still for that read-out and setting: the same measure for PPP2R5E (UniProt Q16537): -0.99 (active).
Consider PSMA3 (UniProt P25788), for which the log2 fold change was 0.046 (inactive).
Consider PRPF3 (UniProt O43395), for which the log2 fold change is -0.17 (inactive).
Still for that read-out and setting: the same measure for PNPLA8 (UniProt Q9NP80): -0.262 (active); for PRMT3 (UniProt O60678): -0.953 (active).
Same read-out and setting: the value for PRIM2 (UniProt P49643) was -0.131 (inactive); that for PFAS (UniProt O15067) was -0.001 (inactive).
Same read-out and setting: the same measure for PARL (UniProt Q9H300): -0.134 (inactive).
Turning to PDPK1 (UniProt O15530), the log2 fold change was -0.275 (inactive).
On the same count and under the same terms, the value for PTPA (UniProt Q15257) was -0.009 (inactive).
